The antibiotic and cytotoxicity screens of Wong et al. (2023)
About 1,500 (3.8%) of roughly 39,000 compounds were called active. This is one part of a sample in which actives are shown more often than they occur.

What follows are compounds tested on HSkMC (human skeletal muscle cells) (assay: cytotoxicity call (relative viability < 0.9)). Conditions: 10 µM.

| Compound | cytotoxicity call |
| --- | --- |
| COc1cccc(OC)c1C(=O)O[C@H]1[C@@H]2OC(=O)[C@H](Cc3cccc(Br)c3)C/C=C/C[C@@H](Cc3cccc(Br)c3)C(=O)O[C@H]2[C@@H](OC)O[C@@H]1CO | inactive |
| C[C@@H]1CCCCO[C@H](CN(C)C(=O)CCC(F)(F)F)[C@@H](C)CN([C@H](C)CO)C(=O)c2cc(NC(=O)Cc3ccccc3)ccc2O1 | inactive |
| C[C@H]1CCCCO[C@H](CN(C)C(=O)CCC(F)(F)F)[C@@H](C)CN([C@@H](C)CO)C(=O)c2cc(NC(=O)CCC(F)(F)F)ccc2O1 | inactive |
| Cl.N=C(NN=Cc1ccc(Cl)cc1)NN=Cc1ccc(Cl)cc1 | active |
| C[C@@H]1CN([C@@H](C)CO)C(=O)c2cc(NS(=O)(=O)c3cn(C)cn3)ccc2O[C@@H](C)CCCCO[C@@H]1CN(C)S(=O)(=O)c1ccccc1 | inactive |
| Cc1ccc(Nc2ncc3c(n2)N(C)C(=O)N(c2cc(NC(=O)c4cccc(C(F)(F)F)c4)ccc2C)C3)cn1 | active |
| COc1c(OCCCN2CCOCC2)ccc2c1N=C(NC(=O)c1cnc(N)nc1)N1CCN=C21 | inactive |
| O=C(NCCCN1CCOCC1)Nc1ccc(Cc2ccc(NC(=O)NCCCN3CCOCC3)cc2)cc1 | inactive |
| COc1ccc(-c2ccccc2)cc1NC(=O)c1ccc2nc(C)c(N(C)C(=O)CCc3ccccc3)n2c1 | inactive |
| C[C@@H]1CN([C@H](C)CO)C(=O)c2cc(NS(=O)(=O)c3cccs3)ccc2O[C@@H](C)CCCCO[C@@H]1CN(C)C(=O)c1ccccc1 | inactive |
| C[C@@H]1CN([C@H](C)CO)C(=O)c2cc(NC(=O)CCC(F)(F)F)ccc2O[C@@H](C)CCCCO[C@@H]1CN(C)Cc1ccc(Cl)c(Cl)c1 | active |
| COc1ccc(NC(=O)Nc2ccc3c(c2)C(=O)N([C@@H](C)CO)C[C@H](C)[C@H](CN(C)Cc2ccc(C(F)(F)F)cc2)OCCCC[C@@H](C)O3)cc1 | inactive |
| O=C(C1=C[C@@H](c2ccc3c(c2)OCO3)C[C@@H](OCCCCO)O1)N1CCN(Cc2ccc3c(c2)OCO3)CC1 | inactive |
| C[C@@H]1CN([C@@H](C)CO)C(=O)Cc2cc(NS(=O)(=O)c3cn(C)cn3)ccc2O[C@H]1CN(C)C | inactive |
| C/C1=C2/[N]([Co+][OH])[C@H]([C@H](CC(N)=O)[C@@]2(C)CCC(=O)NC[C@@H](C)OP(=O)(O)O[C@H]2[C@@H](O)[C@@H](n3cnc4cc(C)c(C)cc43)O[C@@H]2CO)[C@]2(C)N=C(/C(C)=C3N=C(/C=C4N=C1[C@@H](CCC(N)=O)C/4(C)C)[C@@H](CCC(N)=O)[C@]\3(C)CC(N)=O)[C@@H](CCC(N)=O)[C@]2(C)CC(N)=O | active |
| O=C(CN1CCOCC1)NCC[C@@H]1CC[C@@H](NC(=O)c2ccccc2F)[C@@H](CO)O1 | active |
| CN(C)c1ccc(C(=C2C=CC(=[N+](C)C)C=C2)c2ccc(N(C)C)cc2)cc1.[Cl-] | active |
| CC(C)NC(=O)Nc1ccc2c(c1)CC(=O)N([C@H](C)CO)C[C@@H](C)[C@@H](CN(C)Cc1ccc(-c3ccccc3)cc1)O2 | inactive |
| C[C@@H]1CN([C@H](C)CO)C(=O)c2cc(NC(=O)Nc3ccccc3)ccc2O[C@@H]1CN(C)Cc1ccc(Cl)c(Cl)c1 | inactive |
| C[C@H](CO)N1C[C@H](C)[C@@H](CN(C)C(=O)Nc2cccc3ccccc23)Oc2ccc(NC(=O)Nc3ccc4c(c3)OCO4)cc2CC1=O | active |
| Cc1ccc2[nH]c(=O)c(C3=NN(C(=O)CCC(=O)O)[C@H](c4ccc(Br)cc4)C3)c(-c3ccccc3)c2c1 | inactive |
| Cc1cc(=O)oc2cc(O[C@H]3O[C@@H](CO)[C@@H](O)[C@@H](O)[C@@H]3O)ccc12 | inactive |

| Compound | cytotoxicity call |
| --- | --- |
| C=CCN1C(=O)[C@@]2(O[C@@H](CCO)[C@H]([Si](C)(C)F)[C@H]2C)c2cc(N3C(=O)c4cccc5cccc3c45)ccc21 | inactive |
| C[C@@H]1CN([C@@H](C)CO)C(=O)c2cc(NC(=O)Nc3ccc(C(F)(F)F)cc3)ccc2O[C@H]1CN(C)Cc1ccc(C(F)(F)F)cc1 | active |
| C[C@H](CO)N1C[C@H](C)[C@@H](CN(C)Cc2ccc(C(F)(F)F)cc2)Oc2ccc(NC(=O)Nc3cccc4ccccc34)cc2CC1=O | inactive |
| COCC(=O)N1CC(C)(C)c2cc(-c3csc(NC(=O)c4ccc(F)c(OC(F)(F)F)c4)n3)ccc21 | inactive |
| C[C@@H]1CN([C@H](C)CO)C(=O)Cc2cc(NC(=O)Cc3cn(C)c4ccccc34)ccc2O[C@@H]1CN(C)Cc1ccc(C(F)(F)F)cc1 | inactive |
| Cc1noc(C)c1S(=O)(=O)N(C)C[C@H]1Oc2ccc(NC(=O)C3CC3)cc2CC(=O)N([C@H](C)CO)C[C@H]1C | inactive |
| COc1ccc(NC(=O)Nc2cccc3c2O[C@H](CN(C)Cc2ccc(Oc4ccccc4)cc2)[C@H](C)CN([C@H](C)CO)C3=O)cc1 | inactive |
| COc1ccc(S(=O)(=O)Nc2ccc3c(c2)C(=O)N([C@H](C)CO)C[C@H](C)[C@@H](CN(C)C(=O)c2ccccc2)OCCCC[C@H](C)O3)cc1 | inactive |
| Cn1cnc(S(=O)(=O)N2C[C@@H](O)COC[C@H]3O[C@H](CC(=O)N4CCN(c5ccccc5)CC4)CC[C@@H]32)c1 | inactive |
| Oc1c(Cl)cc(Cl)c2cccnc12 | inactive |
| Nc1ncnc2c1ncn2[C@@H]1O[C@H](CO)[C@@H](O)[C@H]1O | inactive |
| C[C@H]1CCCCO[C@H](CN(C)Cc2ccc(Cl)c(Cl)c2)[C@@H](C)CN([C@@H](C)CO)C(=O)c2cc(NC(=O)Nc3ccc(F)cc3)ccc2O1 | inactive |
| O=C(CCCN1CCC(O)(c2ccc(Br)cc2)CC1)c1ccc(F)cc1 | inactive |
| O=C1CN(S(=O)(=O)Cc2ccccc2)C[C@@H]2[C@@H](c3ccc(C#Cc4ccc(F)cc4)cc3)[C@@H](CO)N12 | active |
| C[C@H]1CN([C@@H](C)CO)C(=O)Cc2cc(NC(=O)C3CCCCC3)ccc2O[C@@H]1CN(C)Cc1ccc(Oc2ccccc2)cc1 | inactive |
| CN1C(=O)c2cc(NC(=O)c3ccc(C(F)(F)F)cc3)ccc2OC[C@@H]2O[C@@H](CC(=O)NC3Cc4ccccc4C3)CC[C@@H]21 | inactive |
| C[C@@H]1CN([C@@H](C)CO)C(=O)c2cc(NC(=O)C3CCCCC3)ccc2O[C@@H](C)CCCCO[C@@H]1CN(C)C(=O)Nc1cccc2ccccc12 | inactive |
| C[C@@H]1CN([C@H](C)CO)C(=O)c2cc(N(C)C)ccc2O[C@@H](C)CCCCO[C@@H]1CN(C)S(=O)(=O)c1cn(C)cn1 | inactive |
| C[C@@H]1CN([C@H](C)CO)C(=O)c2cc(NS(=O)(=O)c3ccc(F)cc3)ccc2O[C@@H](C)CCCCO[C@H]1CN(C)Cc1ccc(Cl)c(Cl)c1 | inactive |
| C[C@H](CO)N1C[C@H](C)[C@H](CN(C)Cc2ccc(C(F)(F)F)cc2)OCCCC[C@H](C)Oc2ccc(NC(=O)Nc3ccccc3)cc2C1=O | inactive |
| C[C@H]1CN([C@@H](C)CO)C(=O)Cc2cc(NC(=O)Cc3cn(C)c4ccccc34)ccc2O[C@H]1CN(C)C(=O)Nc1cccc2ccccc12 | inactive |
| CC(C)NC(=O)N(C)C[C@@H]1Oc2ccc(NS(=O)(=O)c3ccccc3)cc2C(=O)N([C@@H](C)CO)C[C@@H]1C | inactive |

| Compound | cytotoxicity call |
| --- | --- |
| COc1cccc(CNC(=O)C[C@H]2C=C[C@H](NC(=O)C3CCOCC3)[C@@H](CO)O2)c1 | inactive |
| C[C@@H]1CCCCO[C@@H](CN(C)CC2CCCCC2)[C@H](C)CN([C@@H](C)CO)C(=O)c2cc(NC(=O)Nc3ccc(C(F)(F)F)cc3)ccc2O1 | active |
| COc1ccc(S(=O)(=O)N(C)C[C@@H]2OCCCC[C@@H](C)Oc3ccc(NC(=O)Nc4ccccc4)cc3C(=O)N([C@@H](C)CO)C[C@H]2C)cc1 | inactive |
| C[C@@H]1CN([C@H](C)CO)C(=O)c2cc(NC(=O)Cc3ccccc3)ccc2O[C@@H](C)CCCCO[C@@H]1CN(C)Cc1ccc(Cl)c(Cl)c1 | inactive |
| O=C1O[C@H](c2ccccc2)[C@H](c2ccccc2)N2[C@H]1[C@@H](C(=O)N1CCCCCCC1)[C@]1(C(=O)Nc3ccccc31)[C@H]2c1ccc(O)cc1 | active |
| O=C(C[C@H]1C[C@@H]2c3cc(NC(=O)Nc4ccccc4F)ccc3O[C@@H]2[C@H](CO)O1)NCc1ccc(Oc2ccccc2)cc1 | active |
| C=CC(=O)Nc1cccc(C)c1Nc1ncc2cc(-c3c(Cl)c(OC)cc(OC)c3Cl)ccc2n1 | inactive |
| Cc1noc(C)c1NC(=O)Nc1ccc2c(c1)C(=O)N([C@@H](C)CO)C[C@@H](C)[C@@H](CN(C)C(=O)NC(C)C)O2 | inactive |
| Cl.N=c1ccn2c(n1)OC1C(O)C(CO)OC12 (centres undefined) | inactive |
| COc1ccc([Si](C)(C)[C@H]2[C@H](CCO)O[C@@]3(C(=O)N(Cc4ccc(N(C=O)c5ccccc5)cc4)c4ccccc43)[C@@H]2C)cc1 | inactive |
| Cc1noc(C)c1NC(=O)Nc1cccc2c1O[C@@H](CN(C)C(=O)Nc1cccc3ccccc13)[C@@H](C)CN([C@@H](C)CO)C2=O | inactive |
| COc1ccc(S(=O)(=O)N(C)C[C@H]2Oc3ccc(NS(C)(=O)=O)cc3C(=O)N([C@H](C)CO)C[C@@H]2C)cc1 | inactive |
| COc1ccccc1C#Cc1ccc2c(c1)O[C@H](CN(C)Cc1ccncc1)[C@@H](C)CN([C@@H](C)CO)S2(=O)=O | active |
| C[C@@H]1CN([C@@H](C)CO)C(=O)c2cc(NC(=O)c3ccccc3)ccc2O[C@@H](C)CCCCO[C@@H]1CN(C)S(=O)(=O)c1ccc(F)cc1 | inactive |
| COc1ccc(S(=O)(=O)Nc2ccc3c(c2)C(=O)N([C@@H](C)CO)C[C@H](C)[C@H](CN(C)Cc2ccc(C(F)(F)F)cc2)OCCCC[C@@H](C)O3)cc1 | inactive |
| C=CCC[C@@H](Cc1ccc(F)cc1)C(=O)OC[C@@H](Cc1ccccc1)NC(=O)[C@H](CC=C)CC(=O)N(CCO)Cc1ccccc1 | inactive |
| COc1ccc(NC(=O)Nc2ccc3c(c2)C(=O)N([C@H](C)CO)C[C@@H](C)[C@@H](CN(C)Cc2ccc4c(c2)OCO4)OCCCC[C@@H](C)O3)cc1 | inactive |
| C[C@H]1CCCCO[C@H](CN(C)Cc2ccc(Cl)c(Cl)c2)[C@@H](C)CN([C@@H](C)CO)C(=O)c2cc(NC(=O)CCC(F)(F)F)ccc2O1 | inactive |
| C[C@H](CO)N1C[C@H](C)[C@H](CN(C)Cc2ccc(C(=O)O)cc2)Oc2ccc(NC(=O)Nc3ccc(C(F)(F)F)cc3)cc2C1=O | inactive |
| C[C@@H]1CN([C@H](C)CO)C(=O)Cc2cc(NS(=O)(=O)c3ccc(Cl)cc3)ccc2O[C@H]1CN(C)Cc1ccc(Oc2ccccc2)cc1 | active |
